In all, about 5,500 compounds went through this assay and about 2,000 (36%) were called active. Not shown: some 18% with an inconclusive outcome. Rule as the data show it: active = normalized growth mostly below about 0.91 (no sharp cut-off); inconclusive = no clear call, values can overlap the other calls; inactive = mostly above about 0.92. The list shows a part of the results.
Assay: chemical genetic growth profiling, strain panel (AID 1159580);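 also: tested at 20 µM; growth read once vehicle control cultures reached saturation at 30 °C; 1 = growth at the plate median or of vehicle wells; lower values mean less growth of the strain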
Conditions: growth OD

Measured: normalized growth

COC(=O)CCCOc1ccc(Cl)cc1Cl
inactive: S. cerevisiae deletion strains, locus YJR043C, strain POL32, active compounds read low 0.979 | S. cerevisiae deletion strains, locus YJR075W, strain HOC1, active compounds read low 0.995 | S. cerevisiae deletion strains, locus YKL009W, strain mrt4, active compounds read low 1.01 | S. cerevisiae deletion strains, locus YKL068W, active compounds read low 0.98 | S. cerevisiae deletion strains, locus YKL085W, strain MDH1 (second series), active compounds read low 0.982 | S. cerevisiae deletion strains, locus YKL085W, strain MDH1, active compounds read low 0.982 | S. cerevisiae deletion strains, locus YKL160W, strain elf1, active compounds read low 0.964 | S. cerevisiae deletion strains, locus YKL190W, strain CNB1, active compounds read low 0.99 | S. cerevisiae deletion strains, locus YKR001C, strain vps1, active compounds read low 0.987 | S. cerevisiae deletion strains, locus YKR026C, strain gcn3, active compounds read low 0.946 | S. cerevisiae deletion strains, locus YKR091W, strain srl3, active compounds read low 0.96 | S. cerevisiae deletion strains, locus YLL001W, strain dnm1, active compounds read low 0.957 | S. cerevisiae deletion strains, locus YLL026W, active compounds read low 0.957 | S. cerevisiae deletion strains, locus YLL041C, strain sdh2, active compounds read low 0.957 | S. cerevisiae deletion strains, locus YLR027C, strain aat2, active compounds read low 0.952 | S. cerevisiae deletion strains, locus YLR039C, strain RIC1, active compounds read low 0.982 | S. cerevisiae deletion strains, locus YLR058C, strain SHM2, active compounds read low 1 | S. cerevisiae deletion strains, locus YLR102C, strain apc9, active compounds read low 0.997 | S. cerevisiae deletion strains, locus YLR221C, strain rsa3, active compounds read low 0.967 | S. cerevisiae deletion strains, locus YLR258W, strain gsy2, active compounds read low 0.951 | S. cerevisiae deletion strains, locus YLR262C, strain YPT6 (second series), active compounds read low 0.92 | S. cerevisiae deletion strains, locus YLR262C, strain YPT6, active compounds read low 0.925 | S. cerevisiae deletion strains, locus YLR268W, strain sec22, active compounds read low 1.01 | S. cerevisiae deletion strains, locus YLR320W, strain mms22, active compounds read low 0.924 | S. cerevisiae deletion strains, locus YLR330W, strain CHS5, active compounds read low 0.991 | S. cerevisiae deletion strains, locus YLR342W, strain FKS1 (second series), active compounds read low 1 | S. cerevisiae deletion strains, locus YLR342W, strain FKS1, active compounds read low 0.948 | S. cerevisiae deletion strains, locus YLR357W, strain rsc2, active compounds read low 0.97 | S. cerevisiae deletion strains, locus YLR370C, strain arc18, active compounds read low 0.963 | S. cerevisiae deletion strains, locus YLR371W, strain rom2, active compounds read low 0.999 | S. cerevisiae deletion strains, locus YLR384C, strain iki3, active compounds read low 0.957 | S. cerevisiae deletion strains, locus YLR418C, strain cdc73, active compounds read low 1.02 | S. cerevisiae deletion strains, locus YML016C, strain PPZ1, active compounds read low 0.988 | S. cerevisiae deletion strains, locus YML032C, strain rad52, active compounds read low 1.01 | S. cerevisiae deletion strains, locus YML120C, strain ndi1, active compounds read low 0.967 | S. cerevisiae deletion strains, locus YML124C, strain tub3, active compounds read low 0.995 | S. cerevisiae deletion strains, locus YMR058W, strain fet3, active compounds read low 0.966 | S. cerevisiae deletion strains, locus YMR078C, strain ctf18, active compounds read low 1 | S. cerevisiae deletion strains, locus YMR125W, strain sto1, active compounds read low 0.954 | S. cerevisiae deletion strains, locus YMR129W, active compounds read low 0.95 | S. cerevisiae deletion strains, locus YMR205C, strain PFK2, active compounds read low 0.948 | S. cerevisiae deletion strains, locus YMR223W, strain ubp8, active compounds read low 1.01 | S. cerevisiae deletion strains, locus YMR231W, strain pep5, active compounds read low 0.949 | S. cerevisiae deletion strains, locus YMR263W, strain SAP30, active compounds read low 0.999 | S. cerevisiae deletion strains, locus YMR307W, strain GAS1, active compounds read low 0.98 | S. cerevisiae deletion strains, locus YNL067W, strain RPL9B, active compounds read low 0.995 | S. cerevisiae deletion strains, locus YNL071W, strain lat1, active compounds read low 0.967 | S. cerevisiae deletion strains, locus YNL128W, strain TEP1, active compounds read low 1 | S. cerevisiae deletion strains, locus YNL153C, strain GIM3, active compounds read low 0.999 | S. cerevisiae deletion strains, locus YNL209W, strain ssb2, active compounds read low 0.962 | S. cerevisiae deletion strains, locus YNL233W, strain BNI4, active compounds read low 1 | S. cerevisiae deletion strains, locus YNL248C, strain rpa49, active compounds read low 0.964 | S. cerevisiae deletion strains, locus YNL250W, strain rad50, active compounds read low 0.978 | S. cerevisiae deletion strains, locus YNL271C, strain bni1, active compounds read low 0.976 | S. cerevisiae deletion strains, locus YNL298W, strain CLA4, active compounds read low 0.985 | S. cerevisiae deletion strains, locus YNL307C, strain MCK1, active compounds read low 0.968 | S. cerevisiae deletion strains, locus YNL322C, strain KRE1 (second series), active compounds read low 0.957 | S. cerevisiae deletion strains, locus YNL322C, strain KRE1, active compounds read low 0.994 | S. cerevisiae deletion strains, locus YNR049C, strain mso1, active compounds read low 0.95 | S. cerevisiae deletion strains, locus YNR052C, strain pop2, active compounds read low 1.01 | S. cerevisiae deletion strains, locus YOL006C, strain TOP1, active compounds read low 0.971 | S. cerevisiae deletion strains, locus YOL012C, strain htz1 1.55 | S. cerevisiae deletion strains, locus YOL147C, strain pex11, active compounds read low 0.99 | S. cerevisiae deletion strains, locus YOR001W, strain rrp6, active compounds read low 0.983 | S. cerevisiae deletion strains, locus YOR061W, strain CKA2, active compounds read low 0.989 | S. cerevisiae deletion strains, locus YOR069W, strain VPS5, active compounds read low 1 | S. cerevisiae deletion strains, locus YOR070C, strain gyp1, active compounds read low 0.956 | S. cerevisiae deletion strains, locus YOR080W, strain dia2, active compounds read low 0.946 | S. cerevisiae deletion strains, locus YOR083W, strain WHI5, active compounds read low 0.957 | S. cerevisiae deletion strains, locus YOR106W, strain vam3, active compounds read low 0.991 | S. cerevisiae deletion strains, locus YOR136W, strain idh2, active compounds read low 1 | S. cerevisiae deletion strains, locus YOR144C, strain elg1, active compounds read low 0.998 | S. cerevisiae deletion strains, locus YOR184W, strain ser1, active compounds read low 0.993 | S. cerevisiae deletion strains, locus YOR265W, strain rbl2, active compounds read low 0.956 | S. cerevisiae deletion strains, locus YOR270C, strain vph1, active compounds read low 0.963 | S. cerevisiae deletion strains, locus YOR290C, strain snf2, active compounds read low 0.974 | S. cerevisiae deletion strains, locus YOR316C, strain cot1, active compounds read low 1 | S. cerevisiae deletion strains, locus YPL051W, strain arl3, active compounds read low 0.972 | S. cerevisiae deletion strains, locus YPL055C, strain LGE1, active compounds read low 0.978 | S. cerevisiae deletion strains, locus YPL078C, strain atp4, active compounds read low 0.948 | S. cerevisiae deletion strains, locus YPL106C, strain sse1, active compounds read low 0.964 | S. cerevisiae deletion strains, locus YPL240C, strain hsp82, active compounds read low 0.948 | S. cerevisiae deletion strains, locus YPL241C, strain CIN2, active compounds read low 0.993 | S. cerevisiae deletion strains, locus YPR119W, strain clb2, active compounds read low 0.995 | S. cerevisiae deletion strains, locus YPR141C, strain kar3, active compounds read low 0.981 | S. cerevisiae deletion strains, locus YPR163C, strain tif3, active compounds read low 1 | S. cerevisiae deletion strains, locus YPR167C, strain met16, active compounds read low 0.999 | S. cerevisiae deletion strains, strain wtn01, active compounds read low 0.995 | S. cerevisiae strains, strain wild type, active compounds read low 0.975

Reference: PubChem BioAssay AID1159580 (chemical genetic matrix, 2015)
